{"source": "the antibiotic and cytotoxicity screens of Wong et al. (2023)", "note": "The whole screen tested about 39,000 compounds, of which about 3,300 (8.5%) were called active. The full list was thinned out, with actives kept by preference."}
{"tested_on": "HepG2", "experiment": "cytotoxicity call (relative viability < 0.9)", "details": "10 µM"}
{"compound": "C[C@@H]1CN([C@@H](C)CO)C(=O)c2cccc(NS(=O)(=O)c3cccs3)c2O[C@@H]1CN(C)S(C)(=O)=O", "cytotoxicity call": "inactive"}
{"compound": "C[C@@H]1CN([C@H](C)CO)C(=O)c2cccc(NC(=O)Nc3cccc4ccccc34)c2O[C@@H]1CN(C)C(=O)NC1CCCCC1", "cytotoxicity call": "inactive"}
{"compound": "CC(C)NC(=O)Nc1cccc2c1O[C@@H](CN(C)Cc1ccc3c(c1)OCO3)[C@@H](C)CN([C@@H](C)CO)C2=O", "cytotoxicity call": "inactive"}
{"compound": "COc1ccc(NC(=O)Cn2c(=O)c3c(OC)ccnc3n(C)c2=O)c(OC)c1", "cytotoxicity call": "inactive"}
{"compound": "C[C@H]1CCCCO[C@H](CN(C)C(=O)c2ccccc2)[C@@H](C)CN([C@@H](C)CO)C(=O)c2cc(NC(=O)Nc3ccc(C(F)(F)F)cc3)ccc2O1", "cytotoxicity call": "inactive"}
{"compound": "COc1ccc(S(=O)(=O)N(C)C[C@@H]2Oc3ccc(NS(=O)(=O)c4c(C)noc4C)cc3CC(=O)N([C@@H](C)CO)C[C@H]2C)cc1", "cytotoxicity call": "inactive"}
{"compound": "COc1ccc(cc1)CN1C[C@]2(CN(C2)C(=O)Cc2ccncc2)c2c([nH]c3cc(ccc23)OC)[C@@H]1CO", "cytotoxicity call": "inactive"}
{"compound": "CNC[C@H]1OCCCC[C@@H](C)Oc2ccc(NC(=O)Nc3ccc(C(F)(F)F)cc3)cc2C(=O)N([C@@H](C)CO)C[C@H]1C", "cytotoxicity call": "inactive"}
{"compound": "CO[C@@H]1CN(C)C(=O)c2ccc(NC(=O)C3CC3)cc2OC[C@@H](C)N(C(=O)C2CCOCC2)C[C@H]1C", "cytotoxicity call": "inactive"}
{"compound": "O=C(C[C@H]1CC[C@H]2[C@@H](COC[C@H](O)CN2C(=O)c2ccncc2)O1)NC1CCC1", "cytotoxicity call": "inactive"}
{"compound": "CCS(=O)(=O)Nc1ccc2c(c1)C(=O)N(C)[C@@H]1CC[C@H](CC(=O)N[C@@H]3CCN(Cc4ccccc4)C3)O[C@H]1CO2", "cytotoxicity call": "inactive"}
{"compound": "N#CCCn1c(CC(N)=O)nc2ccccc21", "cytotoxicity call": "inactive"}
{"compound": "C[C@@H]1CN([C@H](C)CO)C(=O)c2cc(NS(=O)(=O)c3cccs3)ccc2O[C@@H](C)CCCCO[C@H]1CN(C)Cc1ccccc1", "cytotoxicity call": "inactive"}
{"compound": "C[C@@H]1CN([C@H](C)CO)C(=O)c2cccc(NC(=O)C3CCOCC3)c2O[C@@H]1CN(C)S(=O)(=O)c1ccccc1", "cytotoxicity call": "inactive"}
{"compound": "C[C@@H]1CN([C@@H](C)CO)C(=O)c2cc(NC(=O)Nc3cccc4ccccc34)ccc2O[C@@H]1CN(C)Cc1ccc2c(c1)OCO2", "cytotoxicity call": "active"}
{"compound": "C[C@H]1CN([C@@H](C)CO)C(=O)c2cc(C#Cc3ccccc3)cnc2O[C@@H]1CN(C)C(=O)CCN1CCCCC1", "cytotoxicity call": "active"}
{"compound": "C[C@H]1CCCCO[C@H](CN(C)C(=O)Nc2ccc(C(F)(F)F)cc2)[C@@H](C)CN([C@@H](C)CO)C(=O)c2cc(NC(=O)Nc3ccc(F)cc3)ccc2O1", "cytotoxicity call": "inactive"}
{"compound": "CCN(CC)CCNc1ccc(COc2ccccc2/C=C(C)/C=C/C(=O)NO)c2sc3ccccc3c(=O)c12", "cytotoxicity call": "inactive"}
{"compound": "COc1cccc(S(=O)(=O)N2C[C@@H](O)COC[C@@H]3O[C@H](CC(=O)NCCCN4CCOCC4)CC[C@H]32)c1", "cytotoxicity call": "inactive"}
{"compound": "Nc1ccc(C(=O)O)c(O)c1", "cytotoxicity call": "inactive"}
{"compound": "NC(=O)NCC#Cc1ccc2c(c1)[C@]1(C(=O)N2)[C@H](C(N)=O)[C@H]2C(=O)O[C@H](c3ccccc3)[C@H](c3ccccc3)N2[C@@H]1c1ccccc1OCCO", "cytotoxicity call": "inactive"}
{"compound": "C[C@H](CO)N1C[C@H](C)[C@@H](CN(C)S(=O)(=O)c2ccc(F)cc2)Oc2ccc(NC(=O)C3CC3)cc2C1=O", "cytotoxicity call": "inactive"}
{"compound": "C[C@@H]1CN([C@H](C)CO)C(=O)c2cc(NC(=O)c3ccccc3)ccc2O[C@@H](C)CCCCO[C@@H]1CN(C)Cc1ccc(Cl)c(Cl)c1", "cytotoxicity call": "active"}
{"compound": "C[C@@H]1CN([C@H](C)CO)C(=O)c2cccc(NS(=O)(=O)c3ccc(Cl)cc3)c2O[C@@H]1CN(C)C(=O)Nc1ccc(C(F)(F)F)cc1", "cytotoxicity call": "active"}
{"compound": "C[C@H]1CN([C@@H](C)CO)C(=O)CCCn2cc(nn2)CO[C@@H]1CN(C)S(=O)(=O)c1ccc2ccccc2c1", "cytotoxicity call": "inactive"}
{"compound": "C[C@@H]1CN([C@H](C)CO)C(=O)Cc2cc(NS(=O)(=O)c3ccc(F)cc3)ccc2O[C@@H]1CN(C)Cc1ccc(Cl)c(Cl)c1", "cytotoxicity call": "active"}
{"compound": "CC(=O)N[C@@H]1C[C@H](O)[C@@H](O)CCC(=O)N[C@H](c2ccccc2)COC1=O", "cytotoxicity call": "inactive"}
{"compound": "C[C@H](CO)N1C[C@H](C)[C@@H](CN(C)S(C)(=O)=O)Oc2c(NC(=O)CCCCCC(=O)Nc3ccccc3N)cccc2C1=O", "cytotoxicity call": "inactive"}
{"compound": "CCCNC(=O)c1cc2c(c(-c3cccc(-c4cccc(F)c4)c3)n1)[C@H](CCO)N([S@@](=O)C(C)(C)C)C2", "cytotoxicity call": "inactive"}
{"compound": "C[C@H]1CN([C@@H](C)CO)C(=O)Cc2cc(NC(=O)Cn3cnnn3)ccc2O[C@H]1CN(C)Cc1ccc(C(=O)O)cc1", "cytotoxicity call": "inactive"}
{"compound": "C[C@@H]1CN([C@H](C)CO)C(=O)c2cc(NS(=O)(=O)c3ccc(F)cc3)ccc2O[C@@H](C)CCCCO[C@H]1CN(C)Cc1ccc2c(c1)OCO2", "cytotoxicity call": "inactive"}
{"compound": "O=S(=O)(NCc1ccco1)N1CCOCC1", "cytotoxicity call": "inactive"}
{"compound": "NCCN1CCOCC1", "cytotoxicity call": "inactive"}
{"compound": "O=S(=O)(c1cccc2cnccc12)N1CCCNCC1", "cytotoxicity call": "active"}
{"compound": "CCCCc1oc2ccccc2c1C(=O)c1cc(I)c(OCCN(CC)CC)c(I)c1", "cytotoxicity call": "active"}
{"compound": "C[C@@H]1CCCCO[C@H](CN(C)Cc2ccc(C(=O)O)cc2)[C@@H](C)CN([C@@H](C)CO)C(=O)c2cc(NC(=O)Nc3ccccc3)ccc2O1", "cytotoxicity call": "inactive"}
{"compound": "C[C@@H]1CN([C@H](C)CO)C(=O)c2cc(NC(=O)Nc3cccc4ccccc34)ccc2O[C@@H]1CN(C)S(=O)(=O)c1ccc(F)cc1", "cytotoxicity call": "inactive"}
{"compound": "C[C@H]1CCCCO[C@H](CN(C)C(=O)C2CCCCC2)[C@@H](C)CN([C@@H](C)CO)C(=O)c2cc(NC(=O)c3ccncc3)ccc2O1", "cytotoxicity call": "inactive"}
{"compound": "C[C@@H]1[C@@H]([Si](C)(C)F)[C@H](CC(=O)N(CCO)Cc2ccccc2)O[C@@]12C(=O)N(c1ccccc1)c1ccccc12", "cytotoxicity call": "active"}
{"compound": "O=C([O-])C=CC(=O)[O-].[Fe+2]", "cytotoxicity call": "inactive"}
{"compound": "C[C@H](CO)N1C[C@H](C)[C@H](CN(C)C(=O)Nc2cccc3ccccc23)OCCCC[C@H](C)Oc2ccc(NS(=O)(=O)c3cccs3)cc2C1=O", "cytotoxicity call": "inactive"}
{"compound": "CO[C@@H]1CN(C)C(=O)c2cc(NS(=O)(=O)CC(F)(F)F)ccc2OC[C@@H](C)N(Cc2ccccn2)C[C@H]1C", "cytotoxicity call": "inactive"}
{"compound": "O=C(CN1C(=O)COCC1=O)N1CCOCC1", "cytotoxicity call": "inactive"}
{"compound": "CN(C)CCOc1ccc(CN)cc1", "cytotoxicity call": "inactive"}
{"compound": "C[C@@H]1CN([C@@H](C)CO)C(=O)c2cccc(NC(=O)c3nc4ccccc4s3)c2O[C@@H]1CN(C)Cc1ccc(C(=O)Nc2ccccc2N)cc1", "cytotoxicity call": "active"}
{"compound": "COc1ccc(NC(=O)N(C)C[C@H]2Oc3c(NS(=O)(=O)c4cn(C)cn4)cccc3C(=O)N([C@@H](C)CO)C[C@H]2C)cc1", "cytotoxicity call": "inactive"}
{"compound": "CC(C)CC#Cc1ccc2c(c1)O[C@@H](CN(C)Cc1cncnc1)[C@@H](C)CN([C@H](C)CO)S2(=O)=O", "cytotoxicity call": "inactive"}
{"compound": "c1ccc2cc3nc4c(ccc5ccccc54)nc3cc2c1", "cytotoxicity call": "inactive"}
{"compound": "C[C@@H]1CN([C@@H](C)CO)C(=O)c2cc(NC(=O)Nc3ccc(C(F)(F)F)cc3)ccc2O[C@H]1CN(C)S(=O)(=O)c1ccc(Cl)cc1", "cytotoxicity call": "active"}
{"compound": "OC[C@H]1O[C@@H](n2cnc3c(NC4CCCC4)ncnc32)[C@H](O)[C@@H]1O", "cytotoxicity call": "inactive"}
{"compound": "C[C@@H]1CN([C@H](C)CO)C(=O)c2cc(NC(=O)CCCN(C)C)ccc2O[C@@H](C)CCCCO[C@H]1CN(C)S(=O)(=O)c1cn(C)cn1", "cytotoxicity call": "inactive"}
{"compound": "Cc1noc(C)c1S(=O)(=O)Nc1cccc2c1O[C@@H](CN(C)Cc1ccc(Oc3ccccc3)cc1)[C@@H](C)CN([C@@H](C)CO)C2=O", "cytotoxicity call": "inactive"}
{"compound": "C[C@H](CO)N1C[C@H](C)[C@H](CN(C)Cc2ccc(Cl)c(Cl)c2)Oc2ccc(NS(=O)(=O)c3ccc(F)cc3)cc2CC1=O", "cytotoxicity call": "inactive"}
{"compound": "CCCCCCCCCCCC(=O)OCN1C(=O)CCc2ccc(OCCCCN3CCN(c4cccc(Cl)c4Cl)CC3)cc21", "cytotoxicity call": "inactive"}
{"compound": "Cc1ccc(S(=O)(=O)Nc2ccc3c(c2)C(=O)N([C@@H](C)CO)C[C@H](C)[C@@H](CN(C)Cc2ccc4c(c2)OCO4)OCCCC[C@@H](C)O3)cc1", "cytotoxicity call": "inactive"}
{"compound": "C[C@@H]1CN([C@H](C)CO)C(=O)c2cc(NS(=O)(=O)c3ccccc3)ccc2O[C@@H](C)CCCCO[C@@H]1CN(C)Cc1ccc2c(c1)OCO2", "cytotoxicity call": "active"}
{"compound": "CCC(C)C(=O)OC1CC(O)C=C2C=CC(C)C(CCC(O)CC(O)CC(=O)[O-])C21.[Na+]", "note": "(stereo unspecified)", "cytotoxicity call": "inactive"}
{"compound": "C[C@@H]1CN([C@H](C)CO)C(=O)c2cccc(NC(=O)c3cnccn3)c2O[C@@H]1CN(C)S(=O)(=O)c1cccs1", "cytotoxicity call": "inactive"}
{"compound": "C[C@@H]1CN([C@@H](C)CO)C(=O)c2cc(-c3cncnc3)cnc2O[C@@H]1CN(C)C(=O)CN1CCOCC1", "cytotoxicity call": "inactive"}
{"compound": "C=CC[C@H](CC(=O)N(CCO)Cc1ccccc1)C(=O)N[C@@H](COC(=O)[C@@H](CC=C)Cc1ccc(F)cc1)Cc1c[nH]c2ccccc12", "cytotoxicity call": "active"}
{"compound": "C[C@@H]1CCCCO[C@H](CN(C)C(=O)NC2CCCCC2)[C@@H](C)CN([C@H](C)CO)C(=O)c2cc(NC(=O)Nc3ccc(C(F)(F)F)cc3)ccc2O1", "cytotoxicity call": "inactive"}
{"compound": "C[C@H]1CN([C@@H](C)CO)C(=O)c2cc(NS(=O)(=O)c3cn(C)cn3)ccc2O[C@@H]1CN(C)Cc1ccccc1", "cytotoxicity call": "inactive"}
{"compound": "CCS(=O)(=O)N1C[C@]2(CCN(CC2)C(=O)Cc2ccccc2)c2c(n(c3cc(ccc23)OC)C)[C@@H]1CO", "cytotoxicity call": "inactive"}
{"compound": "CCOC(=O)C1=C(C)N[C@@]2(O)C[C@@H]1[C@H]1CO[C@@H]2O1", "cytotoxicity call": "inactive"}
{"compound": "O=c1c(O)c(-c2ccc(O)c(O)c2)oc2c(OC3OC(CO)C(O)C(O)C3O)c(O)cc(O)c12", "note": "(stereo unspecified)", "cytotoxicity call": "inactive"}
{"compound": "O=C1OCC=C[C@H]2O[C@@]34C=CCN(CCN5CCOCC5)C(=O)[C@H]3N(CCCCCCO)C(=O)[C@@H]4[C@@H]12", "cytotoxicity call": "inactive"}
{"compound": "C[C@H]1CN([C@@H](C)CO)C(=O)c2cc(NC(=O)CCN3CCOCC3)ccc2O[C@@H]1CN(C)C(=O)Nc1ccc2c(c1)OCO2", "cytotoxicity call": "inactive"}
{"compound": "CC(C)(C)OC(=O)C[C@@H]1CC=CC[C@H](CC(=O)NCCO)C(=O)NCCOC1=O", "cytotoxicity call": "inactive"}
{"compound": "C[C@@H]1CN([C@@H](C)CO)C(=O)c2cc(NC(=O)NC3CCCCC3)ccc2O[C@@H](C)CCCCO[C@H]1CN(C)C(=O)C1CCCCC1", "cytotoxicity call": "active"}
{"compound": "COc1cc2c(cc1OC)-c1onc(-c3ccc(OCCO[Si](C(C)C)(C(C)C)C(C)C)cc3)c1CCCN(C[C@@H](C)O)CC2", "cytotoxicity call": "inactive"}
{"compound": "Cc1noc(C)c1S(=O)(=O)N(C)C[C@@H]1Oc2c(NS(=O)(=O)c3ccccc3)cccc2C(=O)N([C@H](C)CO)C[C@@H]1C", "cytotoxicity call": "inactive"}
{"compound": "C[C@@H]1CCCCO[C@@H](CN(C)S(=O)(=O)c2ccc(Cl)cc2)[C@H](C)CN([C@@H](C)CO)C(=O)c2cc(NS(=O)(=O)c3cccs3)ccc2O1", "cytotoxicity call": "active"}
{"compound": "C[C@H](CO)N1C[C@H](C)[C@@H](CN(C)Cc2ccncc2)Oc2cc(C#CCN(C)C)ccc2S1(=O)=O", "cytotoxicity call": "inactive"}
{"compound": "NCCCC[C@H](N)C(=O)O", "cytotoxicity call": "inactive"}
{"compound": "C=CC1CN2CCC1CC2C(O)c1ccnc2ccc(OC)cc12.Cl", "note": "(stereo unspecified)", "cytotoxicity call": "active"}
{"compound": "CC(C)(C)N1C[C@H](C(=O)O)CC1=O", "cytotoxicity call": "inactive"}
